# Results filed as inconclusive are left out. Values without a mark were called inactive. Activity calls are given as the source filed them. Calls follow the shape of the dose curve; as a rule, active = well fitted activation curve with a large enough effect; inconclusive = small, poorly fitted or top-dose-only effect; inactive = no such curve, though single readings can be large or run the other way.
# Assay: qHTS for Activators of Parkin Expression: LOPAC Validation Assay (FLuc Reporter) (AID 720573)
# Settings: Cell line, PRKN promoter firefly luciferase reporter, vehicle wells = 0, positive control = 100%; series mostly up to 46.1 µM; activation: at the top concentration
# From the text: Parkin is an E3 ubiquitin ligase localized in the cytosol of cells expressed in many tissues, including brain, skeletal muscle, heart and liver tissues. One hour after stress induction by mitochondrial uncouplers (which mimic mitochondria damage by decreasing the mitochondrial inner membrane electrochemical gradient that is used to produce ATP), Parkin translocates from the cytosol to mitochondria in many cultured cell types, including neurons and HeLa cells. Administration of other mitochondrial poisons, such as Paraquat and azide in cells lacking mitochondrial DNA (mtDNA), induces Parkin translocation to mitochondria. […] It was proposed that Parkin (together with Pink1) mediates a mitochondrial quality control pathway to maintain organelle population fidelity by removing damaged mitochondria. Understanding the normal physiologic role of Parkin (and Pink1) may uncover novel treatment strategies for sporadic Parkinson's disease patients with mutation in these genes.
# A cell based qHTS in 1536 well format was developed assess modulation of Parkin expression using a neuronal cell line that stably expresses a stably expresses a luminescent coincidence reporter (FLuc and NLuc reporters) behind the Parkin promoter. The LOPAC library is used to validate the assay for quantitative high-throughput screening. The data herein reports the signal from the FLuc reporter. An increase in this signal = activation of Parkin expression. For this assay , a positive control normalized signal increase corresponding to a high quality qHTS curve class in both luminescent channels is the desired outcome for this assay.
# NIH Chemical Genomics Center [NCGC]
# NIH Molecular Libraries Probe Centers Network [MLPCN]
# Assay Submitter (PI): Richard Youle, National Institute of Neurological Disorders and Strokes (NINDS), NIH
# [1] Narendra, D., et al., Parkin is recruited selectively to impaired mitochondria and promotes their autophagy. J Cell Biol, 2008. 183(5): p. 795-803.
# [2] Suen, D.F., et al., Parkin overexpression selects against a deleterious mtDNA mutation in heteroplasmic cybrid cells. Proc Natl Acad Sci U S A, 2010. […] 11835-40.
# [3] Cheng K, Inglese J. A coincedence reporter-gene system for high-throughput screening. Nat Methods. 2012: 9(10);937
# Five microliters (1,500 cells/well) of the Parkin coincidence reporter cells were seeded to 1536 well assay plates (Greiner Catalog # 789173-F) and incubated at 37 C, 5% CO2 for 24 hours. Compounds (23 nL) were pinned using the Kalypsys robotic system equipped with 1536 pin head adaptor in 7-point dose response. The assay plates were incubated for additional 24 hr at 37 C, 5% CO2 followed by a volume reduction in each well to 2 uL using an automated plate washer/aspirator. Following the volume reduction,2 uL of FLuc detection reagent and plates were incubated for 10 minutes at room temperature. The FLuc luminescence signal was obtained using the PerkinElmer ViewLux plate imager and then 2 uL of NanoLuc detection reagent was added to the plates. After another 10 minute incubation, NanoLuc signal was obtained using the PerkinElmer ViewLux plate imager as before. Data from each channel was normalized to DMSO (neutral control) and the positive control compounds (100%).
Compound,activation [%],outcome
Cc1ncc(CNC(=O)N(CCCl)N=O)c(N)n1,-0.859,
Cc1cccc(C)c1NC(=O)CN1CCCC1=O,-3.75,
NCC(CC(=O)O)c1ccc(Cl)cc1 (centres undefined),0.168,
CC(O)(CS(=O)(=O)c1ccc(F)cc1)C(=O)Nc1ccc(C#N)c(C(F)(F)F)c1 (centres undefined),-13.8,
CCCN1CCC[C@@H]2Cc3nc(N)ncc3C[C@H]21,6.13,
CC(C)=CCOc1c2occc2cc2ccc(=O)oc12,-6.59,
NCC(O)c1ccc(O)cc1 (centres undefined),-7.56,
CC(=O)[C@H]1CC[C@H]2[C@@H]3CC[C@H]4C[C@](C)(O)CC[C@]4(C)[C@H]3CC[C@]12C,-6.61,
c1ccc2c(c1)OCC(C1=NCCN1)O2 (centres undefined),-17,
CN1C[C@H](CNC(=O)OCc2ccccc2)C[C@@H]2c3cccc4c3c(cn4C)C[C@H]21,-5.56,
CCCC(C)(COC(N)=O)COC(=O)NC(C)C (centres undefined),-0.641,
C[C@@H]1O[C@@H](O[C@H]2C[C@@H](O)[C@]3(CO)[C@H]4[C@H](O)C[C@]5(C)[C@@H](C6=CC(=O)OC6)CC[C@]5(O)[C@@H]4CC[C@]3(O)C2)[C@H](O)[C@H](O)[C@H]1O,-23.4,
CC[C@@H](CO)NC(=O)[C@@H]1C=C2c3cccc4c3c(cn4C)C[C@H]2N(C)C1,-8.74,
CNCC(O)c1ccc(O)cc1 (centres undefined),-2.35,
COC[C@H]1OC(=O)c2coc3c2[C@@]1(C)C1=C(C3=O)C2CCC(=O)[C@@]2(C)C[C@H]1OC(C)=O (some centres undefined),-17,
NN=C(N)N,,inactive
CC(=O)[C@H]1CC[C@H]2[C@@H]3CC[C@H]4C[C@H](O)CC[C@]4(C)[C@H]3C(=O)C[C@]12C,-1.42,

Compound,activation [%],outcome
c1ccc(C2CC2)c(OCC2=NCCN2)c1,-10,
C[C@]12CCC(=O)C(O)=C1CC[C@@H]1[C@@H]2CC[C@]2(C)C(=O)CC[C@@H]12,-5.9,
Cc1cccc(C)c1NC1=NCCCS1,5.83,
COc1ccccc1N1CCNCC1,-6.98,
CCC1(C2=NCCN2)Cc2ccccc2O1 (centres undefined),-6.36,
CC[C@@H](CO)NC(=O)[C@@H]1C=C2c3cccc4[nH]cc(c34)C[C@H]2N(C)C1,-6.09,
NCC1(CC(=O)O)CCCCC1,-5.18,
Fc1ccc(C(OCCN2CCN(CCCc3ccccc3)CC2)c2ccc(F)cc2)cc1,-17.8,
O=C1NCN(c2ccccc2)C12CCN(CC1COc3ccccc3O1)CC2 (centres undefined),-10.7,
Nc1ccncc1,-10.5,
C=C(C)[C@H]1Cc2c(ccc3c2O[C@@H]2COc4cc(OC)c(OC)cc4[C@@H]2C3=O)O1,-25,
CCCN1CCC[C@@H]2Cc3[nH]ncc3C[C@H]21,,inactive
Cc1ccc(S(=O)(=O)N[C@@H](CCCCN)C(=O)CCl)cc1,-8.29,
O=c1[nH]c2ccccc2n1CCCN1CCC(n2c(=O)[nH]c3cc(Cl)ccc32)CC1,0.471,
CC(CCc1ccccc1)NC(C)C(O)c1ccc(O)cc1 (centres undefined),-13.3,
Cc1cc2c(C(C)C)c(O)c(O)c(C=O)c2c(O)c1-c1c(C)cc2c(C(C)C)c(O)c(O)c(C=O)c2c1O,-48.4,
COc1ccc(C(CN(C)C)C2(O)CCCCC2)cc1 (centres undefined),-3.79,
